# This is a sample that favours compounds with a hit; in the whole collection about 1.5% have one here.
# MCL1-BIM inh: inhibitors of MCL1 binding to BIM-BH3, primary screen, biochemical, fluorescence polarization; Induced myeloid leukemia cell differentiation protein Mcl-1 (Homo sapiens), Q07820; GST-MCL1 / FITC-Bim-BH3 fluorescence polarization; inhibition, % at 10.9 µM; hit rate 0.68% among 320,000;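 active means inhibition above the mean inhibition of all tested compounds plus 3 SD, set per campaign, cut at about 40% in these data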;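 further: 0% = DMSO wells and 100% = unlabeled Bim-BH3 peptide control; higher means more loss of mP so more displacement of Bim peptide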
# Target sequence (Q07820 whole entry, looked up): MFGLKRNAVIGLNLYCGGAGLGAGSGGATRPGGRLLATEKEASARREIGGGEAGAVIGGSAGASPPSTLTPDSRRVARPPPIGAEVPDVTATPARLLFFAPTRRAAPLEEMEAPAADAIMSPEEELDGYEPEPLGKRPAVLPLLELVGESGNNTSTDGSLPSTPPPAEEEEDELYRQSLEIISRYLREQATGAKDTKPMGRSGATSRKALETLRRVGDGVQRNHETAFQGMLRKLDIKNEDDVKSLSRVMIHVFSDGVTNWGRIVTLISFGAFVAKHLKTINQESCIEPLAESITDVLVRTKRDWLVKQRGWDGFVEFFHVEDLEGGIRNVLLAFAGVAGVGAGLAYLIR
# IDE cell inh: human IDE inhibitors in live cells, primary screen, fluorescence polarization, HEK cells, FAbetaB substrate | AID 434962, 2010 | inhibition, % at 5.59 µM | hit rate 0.41% among 320,000 | Insulin-degrading enzyme (Homo sapiens), P14735 | FAbetaB cleavage;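 active means percent inhibition above the average of all tested compounds plus 3 SD, set per screening campaign, cut at about 16% in these data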;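 further: IDE supplied by intact live HEK cells; FP after avidin binding of uncleaved biotin substrate so inhibition keeps polarization high; 0% = DMSO wells and 100% = 60 µM reference IDE inhibitor Ii1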
# MEX-5 binding: MEX-5 zinc finger RNA-binding disruptors – biochemical, C. elegans, fluorescence polarization, MLPCN library, primary screen. AID 1832, 2009. hit rate 0.38% among 300,000. activity score (negative = inhibition of binding), % at 10 µM. Zinc finger protein mex-5 (Caenorhabditis elegans), Q9XUB2. MEX-5/FITC-TCR2 RNA binding; hits give low values;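 active means inhibition past about -25% in most replicates, and total fluorescence under double the plate's negative control median, limit read from the data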;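 further: 0% = DMSO and -100% = 5 µM competing unlabeled TCR2 RNA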
# GLD-1 RNA inh: GLD-1/TGE RNA complex disruptors, primary screen, biochemical, fluorescence polarization | inhibition, % at 5.96 µM | hit rate 0.44% among 320,000 | purified GLD-1 + fluorescein TGE RNA;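 active means percent inhibition above a per-plate cutoff, the plate mean of test compounds plus 3 SD, cut at about 30% in these data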;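 further: 0% = DMSO wells with GLD-1 and probe and 100% = wells lacking GLD-1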
# IDE act: human IDE activators in live cells, primary screen, fluorescence polarization, HEK cells, FAbeta-B substrate | hit rate 0.073% among 340,000 | Insulin-degrading enzyme (Homo sapiens), P14735 | AID 493087, 2011 | FAbeta-B cleavage; 0% vehicle, 100% cell-free pure enzyme wells | activation, % at 5.96 µM;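 active means activation above the mean of all tested compounds plus 3 SD, set per screening campaign, cut at about 17% in these data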
# Bcl-xL primary: inhibitors of human Bcl-xL, primary screen, biochemical, fluorescence polarization, HTS. Bcl-2-like protein 1 (Homo sapiens), Q07817. GST-Bcl-xL / FITC-Bim BH3 peptide fluorescence polarization. inhibition, % at 10.9 µM. hit rate 0.7% among 320,000. AID 2129, 2009;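 active means inhibition above the mean of all tested compounds plus 3 SD, cutoff set per campaign, cut at about 30% in these data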;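 further: 0% = DMSO wells and 100% = unlabeled Bim-BH3 peptide competitor; inhibitors lower millipolarization by displacing the labeled peptide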
# Target sequence (Q07817 whole entry, looked up): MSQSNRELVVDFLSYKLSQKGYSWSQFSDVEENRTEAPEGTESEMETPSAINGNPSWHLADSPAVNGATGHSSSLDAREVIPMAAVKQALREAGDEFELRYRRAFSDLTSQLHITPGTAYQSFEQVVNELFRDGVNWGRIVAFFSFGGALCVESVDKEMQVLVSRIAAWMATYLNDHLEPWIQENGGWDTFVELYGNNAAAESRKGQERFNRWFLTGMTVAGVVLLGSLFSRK
# The depositor's hits bear a star; ? = inconclusive; . = no result given.
SMILES,MCL1-BIM inh,IDE cell inh,MEX-5 binding,GLD-1 RNA inh,IDE act,Bcl-xL primary
COc1cc(C(=O)NC(c2ccccc2)c2ccccc2)cc(OC)c1C,1,-2,-47*,6,1,3
O=C(N=c1ccn(-c2nc3ccccc3nc2NS(=O)(=O)c2ccc(Cl)cc2)cc1)c1cccs1,44*,10,-9,15,-7,48*
COCCNc1nc(-c2cc(C)n(CCc3ccc(OC)cc3)c2C)cs1,22,6,-2,-1,5,33*
O=C(O)/C=C/C(=O)Nc1ccc(N2CCOCC2)nc1N1CCOCC1,31,8,-7,29,2,39*
Cc1ccc(-c2cn3nc(-c4ccccc4)c(-c4ccccc4)nc3n2)cc1,-2,4,?,34*,.,15
CC(=O)NC12CC3CC(C1)CC(C(=O)N1CCN(S(=O)(=O)c4cccc(C(F)(F)F)c4)CC1)(C3)C2,-6,15,-1,3,-7,-3
C[C@@H]1O[C@@H](O[C@H]2[C@H](O[C@H]3C[C@]4(C)C(C[C@@H](O)C5C([C@]6(C)CC[C@@H](C(C)(C)O)O6)CC[C@]54C)[C@@]4(C)CC[C@H](O)C(C)(C)C34)O[C@H](CO)[C@@H](O)[C@@H]2O)[C@H](O)[C@H](O)[C@H]1O (stereo not given in full),.,-2,.,7,5,.
CC1CCCN(C(=O)CN(c2ccccc2)S(=O)(=O)c2ccc(F)cc2)C1 (stereo not given),3,-5,.,5,2,1
NC(=O)CSC1=Nc2ccccc2C2=NC(c3ccccc3)C(=O)N12 (stereo not given),4,2,-3,8,5,-6
Cc1ccc(-n2c(SCC(=O)N3CCCCC3)nc(O)c(Cc3ccccc3)c2=O)cc1,6,5,0,0,0,4
CC(C)NC(=O)CSc1nc(N)c(-c2ccccc2)c(=O)[nH]1,-3,7,0,-3,3,0
CCOC(=O)CC(=O)CSc1nc(CC)c(C)cc1C#N,-3,0,-1,-4,1,-6
O=C(COC(=O)c1ccccc1O)Nc1ncc(Cl)cc1Cl,40*,-1,1,10,3,36*
Cc1ccc(NCC(=O)N/N=C/c2ccc(C(=O)O)cc2)cc1,3,-7,-61*,-2,-2,4
Cc1ccc(NS(=O)(=O)c2cc3c4c(cccc4c2)C(=O)NC3=O)cc1C,27,8,-7,11,-1,31*
CCOC(=O)C1=C(CSc2nc3c(cc2C#N)CN(C)CC3)OC(N)=C(C#N)C1c1ccc(F)cc1 (stereo not given),43*,5,-9,25,1,39*
Nc1c(N)c2ccccc2oc1=O,8,0,4,5,3,8
CCCN(CCC)S(=O)(=O)c1ccc(C(=O)NCc2n[nH]c(=S)n2-c2ccc(Cl)c(Cl)c2)cc1,0,-1,1,7,-3,0
Cc1ccc(C(=O)/C=C/N(C)C)o1,-10,6,0,-3,7,-9
CC(C)c1ccc(S(=O)(=O)NCc2ccc3c(c2)OCO3)cc1,8,-1,0,-3,2,3
S=C(Nc1ccc2nsnc2c1)N1CCCCCC1,30,10,-5,18,4,32*
CCC(=O)Oc1ccc2ccccc2c1CNC(=O)c1ccccc1,3,5,0,2,2,5
Cc1ccc(C(=O)NC(C(=O)OCc2cn3cc(Cl)ccc3n2)C(C)C)cc1 (stereo not given),0,1,.,3,1,0
NC(=O)c1ccsc1NC(=O)COc1ccccc1,43*,-2,-3,15,-3,47*
Cc1ccc(-c2nnc(Nc3ccc(CC(N)=O)cc3)c3ccccc23)cc1S(N)(=O)=O,5,4,-32*,7,-3,9
SMILES,MCL1-BIM inh,IDE cell inh,MEX-5 binding,GLD-1 RNA inh,IDE act,Bcl-xL primary
CN(C(=O)COC(=O)CSc1ccc(C(N)=O)cc1[N+](=O)[O-])C1CCS(=O)(=O)C1 (stereo not given),1,3,-1,7,1,3
CCN(CC)C(=O)CSc1nc2c(sc(=S)n2CC)c(=O)n1-c1ccccc1,9,4,2,-2,-2,3
Cc1cc(-c2ccc(C)c(S(=O)(=O)N3CCN(c4ccccn4)CC3)c2)on1,6,-4,0,1,7,10
CCOC(CCNC(=O)c1cn(CCOC)c(=O)c2c1c1ccccc1n2C)OCC,2,3,-1,3,1,2
CN(C)c1ccc2c3c(cccc13)C(=O)N(c1ccccc1)C2=O,77*,8,0,69*,.,81*
CCOc1ccc(/C=C2\SC(=S)N(N3C(=O)C4CC4C3=O)C2=O)cc1 (stereo not given),6,4,-2,3,-4,10
N#Cc1c(OCC(=O)c2ccccc2)nc2c(c1-c1ccco1)CCc1ccccc1-2,35,-4,2,13,2,34*
Cc1cccc(CSc2nc3c(c(-c4cccs4)c2C#N)CN(C)CC3)c1,28,15,-3,-1,-14,33*
COC(=O)[C@]1(Cc2ccccc2)N[C@H](c2ccc(-c3ccc(OC)cc3)cc2)[C@@H]2C(=O)N(C)C(=O)[C@@H]21,12,9,2,-3,4,5
COc1ccc(N/C=C/C(=O)c2ccc3c(c2)OCO3)cc1OC,-7,8,-34*,-8,1,2
COc1ccc(NC(C)=O)cc1S(=O)(=O)N1CCn2cccc2C1C (stereo not given),8,0,.,3,0,12
CCOC(=O)N1CCN(/C=C(\C#N)c2nc3ccccc3s2)CC1,-96,7,-50*,-76,2,-43
COc1ccc(C(=O)N/N=C/c2cc3ccccc3[nH]c2=O)cc1,12,0,-8,2,30*,5
O=C(NCc1ccccc1Br)c1cccc2c1C(=O)c1ccc(N3CCC(Cc4ccccc4)CC3)cc1S2(=O)=O,.,6,.,157*,4,.
CC1CCC(C(C)C)C(OC(=O)CSc2nccc(=O)[nH]2)C1 (stereo not given),8,3,-1,-1,3,-4
O=C(O)c1ccc(NS(=O)(=O)c2ccc3c(c2)C(=O)c2ccccc2C3=O)cc1,34,6,?,22,.,37*
CNC(=O)Cn1ncc2c(C)n(Cc3ccc(C)cc3)c(C)c2c1=O,1,7,-2,6,-5,3
